Holding throughout (experiment): log2 fold change, soluble protein after heating vs DMSO (PISA); higher = thermal stabilisation; K562 lysate, 10 uM; active = over 0.2 and 3.5 SD of the protein, either way, in both replicates (recomputed)
Compound in one assay: CS(=O)(=O)CCNCc1ccc(-c2ccc3ncnc(Nc4ccc(OCc5cccc(F)c5)c(Cl)c4)c3c2)o1 [lapatinib]
A digest of the protocol:
(§1)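 A 30 min treatment with 10 μM compound was applied to crude K562 extract at 1 mg/mL protein in PBS pH 7.4 with 1 mM MgCl2. Heating for 3 min spanned 48°C-58°C, after which aliquots were pooled, adjusted to 0.5% NP-40 at 4°C and spun at 21,000xg for 90 min. TMTpro 16plex LC-MS/MS of the supernatant, with channel sums equalised, gave values recorded as log-two fold change in thermal stability against solvent controls, from duplicates.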

Compound in another assay: CS(=O)(=O)N1CCN(Cc2cc3nc(-c4cccc5[nH]ncc45)nc(N4CCOCC4)c3s2)CC1 [pictilisib]
In short, it runs like this: as §1

Compound in a further assay: C[C@@H](Oc1cc(-c2cnn(C3CCNCC3)c2)cnc1N)c1c(Cl)ccc(F)c1Cl [crizotinib]
A digest of the protocol: as §1

Compound in assay [1]: C[C@H](C1=CC=C(C=C1)C(=O)NC2=C3C=CNC3=NC=C2)N
In short, it runs like this: as §1

Compound in the next assay: C[C@H](Nc1ncnc2nc[nH]c12)c1cc2cccc(Cl)c2c(=O)n1-c1ccccc1 [duvelisib]
A digest of the protocol: as §1

Compound in a further assay: Cc1cc(Nc2cc(CN3CCOCC3)c3nc(C)c(Cc4ccc(Cl)cc4F)n3n2)n[nH]1 [gandotinib]
In short, it runs like this: as §1

Compound in a further assay: Cc1cc(Nc2cc(N3CCN(C)CC3)nc(Sc3ccc(NC(=O)C4CC4)cc3)n2)n[nH]1 [tozasertib]
A digest of the protocol: as §1

Compound in the next assay: Cc1ccc(-n2nc(C(C)(C)C)cc2NC(=O)Nc2ccc(OCCN3CCOCC3)c3ccccc23)cc1 [doramapimod]
In short, it runs like this:
as §1

Compound in a further assay: Cc1ccc(NC(=O)c2ccc(CN3CC[C@H](N(C)C)C3)c(C(F)(F)F)c2)cc1Nc1nccc(-c2cncnc2)n1 [bafetinib]
A digest of the protocol: as §1

Compound in assay [2]: Cc1cccc(CC(=O)N2CCc3c2ccc(-c2cn(C)c4ncnc(N)c24)c3F)n1
A digest of the protocol: as §1

Targets with a hit are over-represented here; the source holds about 8,800 in all. About 0.5% of all pairs of compound and target were hits. A number with no mark means an inactive call.

The results in this text go back to the supplement of paper PMC10849652.

UniProt Q9H1I8, sequence (Q9H1I8 whole entry, looked up): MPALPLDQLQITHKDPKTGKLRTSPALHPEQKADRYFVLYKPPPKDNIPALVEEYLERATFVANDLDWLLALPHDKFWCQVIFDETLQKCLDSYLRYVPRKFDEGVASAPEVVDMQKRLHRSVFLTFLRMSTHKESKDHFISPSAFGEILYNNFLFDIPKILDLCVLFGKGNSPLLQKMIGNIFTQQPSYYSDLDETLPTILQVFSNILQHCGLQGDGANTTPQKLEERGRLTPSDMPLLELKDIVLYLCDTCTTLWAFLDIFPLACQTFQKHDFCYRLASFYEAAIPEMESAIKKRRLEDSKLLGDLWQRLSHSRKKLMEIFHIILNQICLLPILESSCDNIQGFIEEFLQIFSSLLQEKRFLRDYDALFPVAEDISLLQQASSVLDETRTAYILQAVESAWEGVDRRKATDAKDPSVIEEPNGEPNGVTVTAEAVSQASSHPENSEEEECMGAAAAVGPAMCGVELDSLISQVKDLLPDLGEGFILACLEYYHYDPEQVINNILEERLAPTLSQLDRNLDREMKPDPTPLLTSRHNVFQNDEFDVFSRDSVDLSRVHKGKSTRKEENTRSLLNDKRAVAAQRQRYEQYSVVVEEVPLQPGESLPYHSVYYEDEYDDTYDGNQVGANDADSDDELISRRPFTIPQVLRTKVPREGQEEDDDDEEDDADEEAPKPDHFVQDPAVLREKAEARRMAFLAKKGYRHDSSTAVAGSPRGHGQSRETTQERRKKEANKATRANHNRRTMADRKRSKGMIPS
UniProt P52895, sequence (P52895 whole entry, looked up): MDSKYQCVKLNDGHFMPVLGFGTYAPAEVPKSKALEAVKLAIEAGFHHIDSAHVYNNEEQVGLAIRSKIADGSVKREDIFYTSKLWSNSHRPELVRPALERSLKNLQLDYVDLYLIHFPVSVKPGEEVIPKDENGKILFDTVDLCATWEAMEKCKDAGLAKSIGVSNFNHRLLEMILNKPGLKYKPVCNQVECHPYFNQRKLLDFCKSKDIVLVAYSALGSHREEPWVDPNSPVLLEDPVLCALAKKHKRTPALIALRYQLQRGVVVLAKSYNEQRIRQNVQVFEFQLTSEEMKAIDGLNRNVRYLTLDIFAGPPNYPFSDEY
UniProt P11310, sequence (P11310 whole entry, looked up): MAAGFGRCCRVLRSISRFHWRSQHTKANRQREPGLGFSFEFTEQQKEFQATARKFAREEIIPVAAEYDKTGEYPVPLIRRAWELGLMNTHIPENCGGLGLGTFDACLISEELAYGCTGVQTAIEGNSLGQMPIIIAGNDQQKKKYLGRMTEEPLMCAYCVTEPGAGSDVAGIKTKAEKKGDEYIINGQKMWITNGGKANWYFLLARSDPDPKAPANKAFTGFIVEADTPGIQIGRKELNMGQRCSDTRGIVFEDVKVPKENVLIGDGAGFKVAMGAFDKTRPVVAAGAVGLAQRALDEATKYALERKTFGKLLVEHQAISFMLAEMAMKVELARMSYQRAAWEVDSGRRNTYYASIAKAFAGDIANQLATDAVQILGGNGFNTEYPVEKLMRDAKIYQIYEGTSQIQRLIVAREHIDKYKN
UniProt P33121, sequence (P33121 whole entry, looked up): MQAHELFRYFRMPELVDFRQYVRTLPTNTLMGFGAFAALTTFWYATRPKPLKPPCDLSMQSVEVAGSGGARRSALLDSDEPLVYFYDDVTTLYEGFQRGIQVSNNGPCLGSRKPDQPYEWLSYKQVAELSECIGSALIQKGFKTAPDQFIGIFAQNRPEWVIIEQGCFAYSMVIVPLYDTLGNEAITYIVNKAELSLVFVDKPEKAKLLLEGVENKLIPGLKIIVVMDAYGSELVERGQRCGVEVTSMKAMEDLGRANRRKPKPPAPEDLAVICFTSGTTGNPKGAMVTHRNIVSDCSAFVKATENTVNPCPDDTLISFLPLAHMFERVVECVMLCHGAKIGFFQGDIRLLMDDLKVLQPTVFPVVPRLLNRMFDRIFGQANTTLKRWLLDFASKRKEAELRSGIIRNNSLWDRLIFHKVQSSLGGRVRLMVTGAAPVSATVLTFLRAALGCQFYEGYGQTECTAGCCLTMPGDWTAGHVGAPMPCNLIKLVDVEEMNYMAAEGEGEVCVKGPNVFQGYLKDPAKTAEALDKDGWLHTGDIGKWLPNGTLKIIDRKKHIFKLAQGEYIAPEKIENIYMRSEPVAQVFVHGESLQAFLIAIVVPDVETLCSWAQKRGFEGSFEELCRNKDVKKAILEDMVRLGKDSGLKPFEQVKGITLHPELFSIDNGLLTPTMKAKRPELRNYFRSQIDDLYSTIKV
UniProt Q5VST6, sequence (Q5VST6 whole entry, looked up): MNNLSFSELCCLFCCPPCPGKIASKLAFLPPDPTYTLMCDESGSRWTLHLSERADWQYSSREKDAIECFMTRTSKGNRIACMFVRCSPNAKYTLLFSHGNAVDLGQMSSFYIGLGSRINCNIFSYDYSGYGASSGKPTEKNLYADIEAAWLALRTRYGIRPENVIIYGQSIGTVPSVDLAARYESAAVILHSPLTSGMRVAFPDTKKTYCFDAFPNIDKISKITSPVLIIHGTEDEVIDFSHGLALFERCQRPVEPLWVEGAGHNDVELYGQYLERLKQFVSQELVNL
UniProt P17707, sequence (P17707 whole entry, looked up): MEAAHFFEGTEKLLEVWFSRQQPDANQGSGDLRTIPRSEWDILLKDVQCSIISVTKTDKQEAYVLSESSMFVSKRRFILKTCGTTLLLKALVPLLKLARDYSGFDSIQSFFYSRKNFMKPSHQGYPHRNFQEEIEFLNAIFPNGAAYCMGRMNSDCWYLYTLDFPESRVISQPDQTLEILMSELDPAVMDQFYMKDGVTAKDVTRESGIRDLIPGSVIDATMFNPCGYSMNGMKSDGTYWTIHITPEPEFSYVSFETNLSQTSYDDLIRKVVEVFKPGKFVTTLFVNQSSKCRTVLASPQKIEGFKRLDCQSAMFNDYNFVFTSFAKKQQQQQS
UniProt O75843, sequence (O75843 whole entry, looked up): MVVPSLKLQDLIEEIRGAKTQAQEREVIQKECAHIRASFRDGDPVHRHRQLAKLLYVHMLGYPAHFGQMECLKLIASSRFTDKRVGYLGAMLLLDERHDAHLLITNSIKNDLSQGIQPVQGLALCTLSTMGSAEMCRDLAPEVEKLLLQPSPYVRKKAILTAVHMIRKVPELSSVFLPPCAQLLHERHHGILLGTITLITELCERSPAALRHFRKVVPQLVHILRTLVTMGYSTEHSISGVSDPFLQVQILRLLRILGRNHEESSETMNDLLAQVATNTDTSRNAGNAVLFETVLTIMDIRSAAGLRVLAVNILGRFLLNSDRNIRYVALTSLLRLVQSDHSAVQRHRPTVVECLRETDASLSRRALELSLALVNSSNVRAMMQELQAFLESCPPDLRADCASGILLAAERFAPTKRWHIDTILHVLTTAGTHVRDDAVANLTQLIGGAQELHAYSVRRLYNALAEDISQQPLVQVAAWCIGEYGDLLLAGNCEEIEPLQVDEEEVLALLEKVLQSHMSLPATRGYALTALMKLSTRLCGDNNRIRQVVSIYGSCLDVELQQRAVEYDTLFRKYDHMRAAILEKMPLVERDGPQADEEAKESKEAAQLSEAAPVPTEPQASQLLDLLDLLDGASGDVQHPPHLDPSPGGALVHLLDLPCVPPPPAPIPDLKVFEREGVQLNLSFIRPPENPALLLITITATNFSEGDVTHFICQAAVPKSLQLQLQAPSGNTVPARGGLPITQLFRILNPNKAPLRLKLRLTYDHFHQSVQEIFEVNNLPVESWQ
UniProt P16219, sequence (P16219 whole entry, looked up): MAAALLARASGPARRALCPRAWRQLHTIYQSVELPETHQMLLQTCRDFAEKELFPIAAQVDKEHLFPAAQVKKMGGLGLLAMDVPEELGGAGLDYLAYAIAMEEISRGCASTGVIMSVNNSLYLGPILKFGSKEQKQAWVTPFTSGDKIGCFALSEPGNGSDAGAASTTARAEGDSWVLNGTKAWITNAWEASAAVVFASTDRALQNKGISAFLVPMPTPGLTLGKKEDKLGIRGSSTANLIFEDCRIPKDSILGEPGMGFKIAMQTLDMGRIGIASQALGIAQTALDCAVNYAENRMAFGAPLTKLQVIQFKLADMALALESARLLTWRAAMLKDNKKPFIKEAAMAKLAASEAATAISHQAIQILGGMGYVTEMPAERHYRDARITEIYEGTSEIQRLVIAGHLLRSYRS
UniProt P27695, sequence (P27695 whole entry, looked up): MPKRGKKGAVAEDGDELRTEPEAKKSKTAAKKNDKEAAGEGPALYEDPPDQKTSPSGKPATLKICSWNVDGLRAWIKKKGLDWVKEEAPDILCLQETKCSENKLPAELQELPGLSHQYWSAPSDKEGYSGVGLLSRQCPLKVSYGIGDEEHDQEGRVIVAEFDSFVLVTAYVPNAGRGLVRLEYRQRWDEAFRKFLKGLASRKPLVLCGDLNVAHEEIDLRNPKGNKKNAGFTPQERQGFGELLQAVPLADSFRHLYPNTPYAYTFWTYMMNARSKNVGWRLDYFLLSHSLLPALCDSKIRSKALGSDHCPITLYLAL
UniProt P05091, sequence (P05091 whole entry, looked up): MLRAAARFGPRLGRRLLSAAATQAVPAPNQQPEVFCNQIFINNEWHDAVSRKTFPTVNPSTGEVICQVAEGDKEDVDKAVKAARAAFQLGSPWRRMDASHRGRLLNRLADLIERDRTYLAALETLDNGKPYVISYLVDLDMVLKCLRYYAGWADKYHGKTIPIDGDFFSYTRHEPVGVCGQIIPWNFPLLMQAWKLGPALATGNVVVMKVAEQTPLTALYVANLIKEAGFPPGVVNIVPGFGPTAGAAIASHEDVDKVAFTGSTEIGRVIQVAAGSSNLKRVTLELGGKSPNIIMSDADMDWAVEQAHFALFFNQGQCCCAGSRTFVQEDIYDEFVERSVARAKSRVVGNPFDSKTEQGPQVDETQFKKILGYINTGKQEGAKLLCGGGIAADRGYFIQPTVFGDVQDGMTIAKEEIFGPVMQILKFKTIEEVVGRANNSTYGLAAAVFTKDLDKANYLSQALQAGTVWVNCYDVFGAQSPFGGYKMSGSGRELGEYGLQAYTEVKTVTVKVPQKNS

Consider ACSL1 (UniProt P33121), for which the log2 fold change was -0.03 with lapatinib; -0.094 with pictilisib; -0.115 with crizotinib; 0.021 in assay [1]; 0.043 in the assay with duvelisib; -0.049 with gandotinib. The log2 fold change is 0.033 with tozasertib, 0.053 with doramapimod, -0.038 with bafetinib and 0.061 in assay [2].
As for ASCC2 (UniProt Q9H1I8), the log2 fold change with lapatinib is -0.012; with pictilisib, 0.049; with crizotinib, -0.044; in assay [1] it was 0.048; with duvelisib it was 0.04; with gandotinib, -0.026. The log2 fold change was 0.023 with tozasertib, -0.007 with doramapimod, -0.205 in the assay with bafetinib and -0.002 in assay [2].
ACACB (UniProt O00763): the log2 fold change in the assay with lapatinib was -0.032; in the assay with pictilisib it was -0.029; with crizotinib, -0.103; in [1], -0.113; with duvelisib, 0.032; with gandotinib it was 0.021. The log2 fold change with tozasertib was 0.072; in the assay with doramapimod, 0.054; in the assay with bafetinib, -0.113; in assay [2], 0.165.
As for ACADS (UniProt P16219), the log2 fold change in the assay with lapatinib was -0.004; with pictilisib, -0.018; in the assay with crizotinib, -0.027; in assay [1], -0.026; with duvelisib, -0.003; with gandotinib it was 0.016. In addition, the log2 fold change with tozasertib is -0.013; with doramapimod, 0.008; with bafetinib, 0.037; in assay [2], 0.034.
As to AP1G2 (UniProt O75843), the log2 fold change with lapatinib was 0.068; with pictilisib, -0.008; with crizotinib, -0.095; in assay [1], -0.049; with duvelisib it was -0.02; with gandotinib, 0. The log2 fold change with tozasertib was -0.02; with doramapimod it was -0.004; with bafetinib, 0.026; in assay [2] it was 0.039.
With AMD1 (UniProt P17707), the log2 fold change with lapatinib is -0.125; with pictilisib, 0.056; with crizotinib it was 0.035; in assay [1], -0.099; with duvelisib it was 0.12; in the assay with gandotinib, 0.107. For the same target, the log2 fold change with tozasertib is 0.05; with doramapimod, 0.316; with bafetinib, -0.07; in [2], 0.048.
As to ARHGAP21 (UniProt Q5T5U3), the log2 fold change with lapatinib was 0.081; with pictilisib it was -0.116; with crizotinib it was -0.073; in assay [1], 0.071; with duvelisib it was -0.007; with gandotinib, 0.102. In addition, the log2 fold change in the assay with tozasertib is -0.092; in the assay with doramapimod, 0.013; with bafetinib it was -0.133; in assay [2] it was 0.053.
As to APOB (UniProt P04114), the log2 fold change in the assay with lapatinib is 0.054; in the assay with pictilisib it was 0.004; with crizotinib it was -0.003; in assay [1] it was -0.182; with duvelisib, 0.104; with gandotinib, 0.084. Further, the log2 fold change with tozasertib is 0.015; with doramapimod, 0.024; with bafetinib, -0.091; in assay [2], 0.06.
Regarding AGTPBP1 (UniProt Q9UPW5), the log2 fold change is 0.008 with lapatinib; -0.103 with pictilisib; -0.121 in the assay with crizotinib; 0.018 in [1]; 0.009 in the assay with duvelisib; -0.271 in the assay with gandotinib. Further, the log2 fold change in the assay with tozasertib was 0.028; with doramapimod, 0.007; with bafetinib, 0.001; in [2], 0.113.
Turning to ALDH2 (UniProt P05091), the log2 fold change in the assay with lapatinib was 0; with pictilisib, 0; with crizotinib, -0.02; in assay [1], -0.012; in the assay with duvelisib it was -0.03; with gandotinib, 0.011. Further, the log2 fold change in the assay with tozasertib is 0.023; in the assay with doramapimod, -0.023; in the assay with bafetinib it was 0.017; in assay [2] it was -0.077.
As to ACADM isoform 2 (UniProt P11310), the log2 fold change is -0.007 with lapatinib; -0.009 with pictilisib; -0.042 with crizotinib; -0.007 in assay [1]; -0.007 in the assay with duvelisib; 0.029 with gandotinib. The log2 fold change in the assay with tozasertib is 0.029; with doramapimod, -0.03; with bafetinib, 0.024; in [2], -0.01.
ABHD17B (UniProt Q5VST6): the log2 fold change in the assay with lapatinib is 0.075; with pictilisib, -0.076; with crizotinib, -0.051; in assay [1] it was 0.01; with duvelisib, 0.026; in the assay with gandotinib, -0.012. Moreover, the log2 fold change in the assay with tozasertib is -0.513 (active); with doramapimod, -0.026; in the assay with bafetinib, 0.01; in assay [2], 0.183.
Turning to APEX1 (UniProt P27695), the log2 fold change in the assay with lapatinib was 0.022; in the assay with pictilisib it was 0.039; with crizotinib it was -0.01; in assay [1], 0.352 (active); with duvelisib, -0.025; with gandotinib, -0.042. Besides, the log2 fold change is -0.029 in the assay with tozasertib, -0.045 in the assay with doramapimod, 0.106 with bafetinib and -0.067 in [2].
In the case of AKAP8L (UniProt Q9ULX6), the log2 fold change is 0.017 in the assay with lapatinib; -0.018 with pictilisib; 0.053 in the assay with crizotinib; -0.05 in assay [1]; 0.038 with duvelisib; 0.033 with gandotinib. The log2 fold change was 0 with tozasertib, -0.153 in the assay with doramapimod, 0.016 in the assay with bafetinib and 0.011 in assay [2].
Regarding AKR1C2 (UniProt P52895), the log2 fold change with lapatinib was -0.012; with pictilisib it was -0.022; with crizotinib, -0.059; in assay [1], -0.201; with duvelisib, 0.049; in the assay with gandotinib, 0.276 (active). The log2 fold change with tozasertib was 0.014; in the assay with doramapimod it was -0.011; with bafetinib it was 0.108; in assay [2], 0.18.
